Results reported in PubChem BioAssay AID1053173 (Broad Institute, 2014).
Hit rate of the full screen: of about 1,500 compounds, about 390 (26%) were called active. The rule behind the calls is not given here. Not all results are given here. Results with a measured potency or affinity are listed apart.

Each compound was assayed against Histone-lysine N-methyltransferase NSD2 (Homo sapiens) (UniProt O96028) (assay: blockers of NSD2 H4 peptide methylation – biochemical, AlphaScreen, cherry-picked samples, dose response (AID 1053173)). Details: 120 min; series mostly up to 10 µM.
Sequence of Histone-lysine N-methyltransferase NSD2 (Homo sapiens) (O96028 whole entry, looked up): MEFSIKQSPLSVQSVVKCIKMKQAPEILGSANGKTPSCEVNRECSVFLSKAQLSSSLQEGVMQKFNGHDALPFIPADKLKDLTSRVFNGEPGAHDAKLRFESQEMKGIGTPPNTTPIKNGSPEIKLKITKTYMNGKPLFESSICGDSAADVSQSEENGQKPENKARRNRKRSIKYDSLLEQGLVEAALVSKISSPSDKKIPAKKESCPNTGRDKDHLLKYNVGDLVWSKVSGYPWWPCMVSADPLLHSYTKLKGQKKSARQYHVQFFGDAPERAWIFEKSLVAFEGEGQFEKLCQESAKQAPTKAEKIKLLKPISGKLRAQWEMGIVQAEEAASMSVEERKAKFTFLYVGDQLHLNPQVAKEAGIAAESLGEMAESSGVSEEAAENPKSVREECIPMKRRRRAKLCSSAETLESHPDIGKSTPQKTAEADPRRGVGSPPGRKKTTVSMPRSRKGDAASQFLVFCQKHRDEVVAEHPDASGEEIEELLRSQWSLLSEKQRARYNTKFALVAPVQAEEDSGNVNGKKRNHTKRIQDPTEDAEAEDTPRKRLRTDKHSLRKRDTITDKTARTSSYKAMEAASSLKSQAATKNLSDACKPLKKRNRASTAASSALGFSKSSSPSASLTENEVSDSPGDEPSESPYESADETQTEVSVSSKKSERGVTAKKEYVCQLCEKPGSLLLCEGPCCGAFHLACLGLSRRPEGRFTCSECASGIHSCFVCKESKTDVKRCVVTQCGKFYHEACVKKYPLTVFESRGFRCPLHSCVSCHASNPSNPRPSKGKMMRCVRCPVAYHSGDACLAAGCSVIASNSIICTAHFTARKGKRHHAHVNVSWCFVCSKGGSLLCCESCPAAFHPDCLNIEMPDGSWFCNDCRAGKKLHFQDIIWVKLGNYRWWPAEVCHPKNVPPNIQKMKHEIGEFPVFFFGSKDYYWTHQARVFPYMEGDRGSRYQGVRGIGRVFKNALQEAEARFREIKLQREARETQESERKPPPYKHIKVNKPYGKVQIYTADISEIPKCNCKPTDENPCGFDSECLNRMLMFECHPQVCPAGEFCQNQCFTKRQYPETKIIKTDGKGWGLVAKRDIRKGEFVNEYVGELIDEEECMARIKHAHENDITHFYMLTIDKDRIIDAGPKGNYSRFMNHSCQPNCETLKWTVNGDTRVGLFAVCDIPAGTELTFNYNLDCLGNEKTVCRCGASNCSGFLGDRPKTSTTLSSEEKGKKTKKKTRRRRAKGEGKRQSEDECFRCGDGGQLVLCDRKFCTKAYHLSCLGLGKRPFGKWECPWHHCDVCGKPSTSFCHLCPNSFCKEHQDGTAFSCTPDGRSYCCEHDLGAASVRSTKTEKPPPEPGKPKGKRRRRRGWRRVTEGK

outcome, inactive:
O=C(NC1=NCCS1)c1csc2ccccc12, O=C(Nc1cc(C(F)(F)F)ccc1N1CCCC1)C1CC(=O)N(Cc2ccccc2)C1 (stereo not given), Cc1cc(C)c(NC(=S)N(C)C)cc1C, COc1ccc(C2/C(=C(\O)c3cccc(OC)c3)C(=O)C(=O)N2c2ccccn2)cc1 (stereo not given), COc1ccc(C(=O)N[C@H](C(=O)NCc2ccc(C)cc2)C(C)C)cc1, Cc1ccc(C)c(S(=O)(=O)N2CCCOC2CNC(=O)C(=O)NCc2cccnc2)c1 (stereo not given), Nc1c2c(=O)[nH]c(O)cc2nn1-c1ccccc1, COc1ccc(OC)c(C(=O)Nc2c(O)ccc3ccccc23)c1, O=c1[nH]c(CN2CCCCC2)ccc1O, Cc1cc(=O)n2[nH]c(-c3ccco3)nc2n1, Cc1onc(-c2c(Cl)cccc2Cl)c1C(=O)ONC(=O)c1cc(C(F)(F)F)cc(C(F)(F)F)c1, O=[N+]([O-])c1ccc(-c2cccnc2)cc1, O=c1c2ccc([N+](=O)[O-])cc2sn1-c1ccccc1, CCOc1ccccc1NCc1nnc(-c2ccccc2)o1, O=C(c1cc(-c2ccc(Cl)c(Cl)c2)on1)N1CCCCCC1, COc1ccc(C)cc1S(=O)(=O)Nc1ccccc1C, O=[N+]([O-])c1ccc(N(CC(O)CN2CCCCC2)S(=O)(=O)c2ccccc2)cc1 (stereo not given), O=S(=O)(c1ccc2c(c1)nc1n2CCC1)N1CCOCC1, CCCc1nc2sc3ccccc3c(=O)c2c(=O)n1Cc1ccccc1, CCOc1ccccc1N(CC(=O)NCCc1ccc(OC)c(OC)c1)S(=O)(=O)c1ccccc1, COc1ccc(CCNc2c([N+](=O)[O-])ncn2C)cc1OC, COCc1[nH][nH]c(=O)c1C=NCC(=O)OC, N=C1C(c2nc(-c3ccc(F)cc3)cs2)=C(O)CN1Cc1ccc(Cl)cc1, CC(C)(C)c1[nH]nc2c1C(C1C=CCCC1)C(C#N)=C(N)O2 (stereo not given), O=C(NC1CCCCC1)c1ccc(S(=O)(=O)NCc2ccco2)cc1, Cn1c(=O)c2c(-c3ccccc3)n(Cc3cccnc3)cc2n(C)c1=O, CCOC(=O)c1c(C)[nH]c(C(=O)NCCN2CCOCC2)c1C, O=C(CCCN1C(=O)/C(=C/c2ccccc2)SC1=S)Nc1ccc(C(=O)O)c(O)c1, O=C(CCCN1C(=O)/C(=C/c2cccs2)SC1=S)Nc1ccc(O)c(C(=O)O)c1, N=c1c(C(=O)NCc2ccco2)cc2c(=O)n3ccccc3nc2n1C1CCCC1, COc1cccc(CN2CCC(Oc3ccc(C(=O)N4CCCCC4)cc3)CC2)c1O, Cc1ccc(NC(=O)CN(C)CCOc2ccccc2)c([N+](=O)[O-])c1, CN1CCN(/N=C/c2nc(-c3ccccc3Cl)n3ccccc23)CC1, Cn1c(SCc2ccccc2C#N)nc2ccccc2c1=O, COc1cn(-c2ccccc2)nc1C(=O)NCc1ccccc1, C=CCSc1nnc(-c2ccc(Cl)cc2Cl)o1, CCOC(=O)C1=CN(c2cccc(F)c2)C=C(C(=O)OCC)C1c1cc(OC)c(O)c([N+](=O)[O-])c1, CCC1CC(CSc2ncn[nH]2)OC1=O (stereo not given), COc1ccccc1CNC(=O)C(NC(=O)Nc1ccccc1)C(C)C (stereo not given), CC(C)(C)/C=N/NC(=O)CNC(=O)c1ccc2c(c1)OCCO2, CS(=O)(=O)N(CC(=O)NCc1ccco1)c1ccc2c(c1)OCO2, COc1cc(NC(=O)COC(=O)CNC(=O)c2ccc(C)cc2)c(C)cc1[N+](=O)[O-], Fc1ccc(NC(=S)Nc2ccc3nccnc3c2)cc1, CCOc1ccc(NC(=S)N2CCC(NC(=O)C3CCCCC3)CC2)cc1, CCc1ccc(NC(=S)Nc2cccc3cnccc23)cc1, S=C(Nc1ccc2nsnc2c1)N1CCCC1, Cc1ccc(NC(=S)Nc2cccc3cnccc23)cc1, COc1cc(/C=N/N2CCN(C3c4ccccc4-c4ccccc43)CC2)cc(OC)c1OC, Cc1ccc(CSc2nc3c(c(=O)[nH]2)C(c2ccncc2)C2=C(CCCC2=O)N3)cc1 (stereo not given), CC(=O)c1cccc(NC(=O)c2csc(-n3nc(C)cc3C(F)(F)F)n2)c1, CCCC(C(=O)NC(C)(C)C)N(CC1CCCO1)C(=O)CNS(=O)(=O)c1ccc(F)cc1 (stereo not given), CC(=O)Nc1ccc(SCCC2CCCCN2C)cc1 (stereo not given), CCOc1ccc(-n2cnc3sc4c(c3c2=O)CCCC4)cc1, C[N+](C)(C)CCC(=O)N1C/C(=C/c2ccccc2)C(=O)/C(=C\c2ccccc2)C1, O=C(CN1C(=O)c2ccc([N+](=O)[O-])cc2C1=O)Nc1nnc(C2CC2)s1, Cc1ccc(NC(=O)c2cc([N+](=O)[O-])ccc2NCc2cccnc2)cc1Cl, CC(=O)N1CCc2cc(Br)cc(S(=O)(=O)NCCCN(C)Cc3ccccc3)c21, CN1CCC(=NNC(=O)c2cn(-c3ccccc3)nc2-c2ccccc2)CC1, Cc1ccccc1-c1noc(C23CC4CC(CC(C4)C2)C3)n1, CCOC(=O)C1CCCN(C(=O)c2ccc(OC(C)=O)cc2)C1 (stereo not given), Cc1nnc(Sc2cc(NCCO)c([N+](=O)[O-])c3nonc23)s1, CC(C)CNC(=O)c1cnn2c(C(F)(F)F)cc(C(F)(F)F)nc12, Nc1c(Br)cc(Br)c2c1[nH]c(=O)c1ccccc12, CCOc1cc(N2CCOCC2)c(OCC)cc1NC(=O)c1cnccn1, COc1cc(/C=N/n2c(C)nnc2C)cc(OC)c1OC, O=C(c1ccccc1OCc1ccccc1Br)N1CCN(c2ncccn2)CC1, CSc1nnc(-c2ccco2)c(-c2ccco2)n1, N#Cc1ccc(-c2ccco2)nc1SCc1ccccc1, CCOC(=O)CC(NS(=O)(=O)c1ccc2[nH]cc(C(=O)O)c(=O)c2c1)c1ccc(OCC)c(OC)c1 (stereo not given), O=C(/C=C/c1ccc(OCCCF)cc1)N1CCN(Cc2ccccc2)CC1
